According to PubChem BioAssay AID488848 (Broad Institute, 2010):
Results with a measured potency or affinity are listed apart. Activity calls are given as the source filed them.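 How the source made its calls: active means compounds lowering caspase signal with half-maximal concentration at most ten times their top tested dose; inconclusive means flat curve with 30 to 70% inhibition, or poor fit; inactive means the rest.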

Assay: suppression of cytokine-induced beta-cell apoptosis – INS-1E, caspase luminescence, dry powder, beta-cell apoptosis inhibitor project, dose response (AID 488848)
Conditions: INS-1E cytokine-induced caspase-3/7 luminescence, 48 h; series mostly up to 19.5 µM

outcome, inactive:
C[C@@H]1CN([C@@H](C)CO)C(=O)c2cccc(NC(=O)Nc3cccc4ccccc34)c2O[C@H]1CN(C)S(=O)(=O)c1ccc2c(c1)CCC(=O)N2
C[C@@H]1CN([C@@H](C)CO)C(=O)c2cccc(NC(=O)Nc3cccc4ccccc34)c2O[C@H]1CN(C)S(=O)(=O)c1cccc(F)c1
COc1ccc(S(=O)(=O)N(C)C[C@@H]2Oc3c(NC(=O)Nc4ccc5c(c4)OCCO5)cccc3C(=O)N([C@@H](C)CO)C[C@H]2C)cc1
COc1ccc(S(=O)(=O)N(C)C[C@@H]2Oc3c(NC(=O)Nc4cc(F)cc5c4OCOC5)cccc3C(=O)N([C@@H](C)CO)C[C@H]2C)cc1
C[C@@H]1CN([C@@H](C)CO)C(=O)c2cccc(NC(=O)Nc3ccc(F)cc3)c2O[C@H]1CN(C)S(=O)(=O)c1ccc(Cl)cc1
COc1ccc(S(=O)(=O)N(C)C[C@@H]2Oc3c(NC(=O)Nc4cc(F)ccc4F)cccc3C(=O)N([C@@H](C)CO)C[C@H]2C)cc1
COc1ccc(S(=O)(=O)N(C)C[C@@H]2Oc3c(NC(=O)Nc4cccc5ccccc45)cccc3C(=O)N([C@@H](C)CO)C[C@H]2C)cc1Cl
COc1ccc(S(=O)(=O)N(C)C[C@@H]2Oc3ccc(NC(=O)Nc4cccc5ccccc45)cc3C(=O)N([C@@H](C)CO)C[C@H]2C)cc1
COc1ccc(S(=O)(=O)N(C)C[C@@H]2Oc3c(NC(=O)Nc4cccc5ccccc45)cccc3C(=O)N([C@@H](C)CO)C[C@H]2C)cc1F
